From PubChem BioAssay (NCATS)
Inconclusive results are not listed. A call without a number means that no potency is given here. Unmarked numbers belong to inactive results. The source made the active and inactive calls. Calls follow the shape of the dose curve; as a rule, active = well fitted curve in the direction sought with a large enough effect; inconclusive = small, poorly fitted or top-dose-only effect, or another doubt; inactive = no such curve, though single readings can be large; an effect the other way counts as inactive or inconclusive.

What was measured:
[1] = target: Rap guanine nucleotide exchange factor 3 (Homo sapiens) (UniProt O95398); assay: Confirmatory qHTS for antagonist of cAMP-regulated guanine nucleotide exchange factor 3 (EPAC1) (AID 1645880); also: nearly all actives have a fitted effect of over 55% in size; also: potency is read from the fitted curve at half-maximal effect
Rap guanine nucleotide exchange factor 3 (Homo sapiens), sequence (O95398 whole entry, looked up): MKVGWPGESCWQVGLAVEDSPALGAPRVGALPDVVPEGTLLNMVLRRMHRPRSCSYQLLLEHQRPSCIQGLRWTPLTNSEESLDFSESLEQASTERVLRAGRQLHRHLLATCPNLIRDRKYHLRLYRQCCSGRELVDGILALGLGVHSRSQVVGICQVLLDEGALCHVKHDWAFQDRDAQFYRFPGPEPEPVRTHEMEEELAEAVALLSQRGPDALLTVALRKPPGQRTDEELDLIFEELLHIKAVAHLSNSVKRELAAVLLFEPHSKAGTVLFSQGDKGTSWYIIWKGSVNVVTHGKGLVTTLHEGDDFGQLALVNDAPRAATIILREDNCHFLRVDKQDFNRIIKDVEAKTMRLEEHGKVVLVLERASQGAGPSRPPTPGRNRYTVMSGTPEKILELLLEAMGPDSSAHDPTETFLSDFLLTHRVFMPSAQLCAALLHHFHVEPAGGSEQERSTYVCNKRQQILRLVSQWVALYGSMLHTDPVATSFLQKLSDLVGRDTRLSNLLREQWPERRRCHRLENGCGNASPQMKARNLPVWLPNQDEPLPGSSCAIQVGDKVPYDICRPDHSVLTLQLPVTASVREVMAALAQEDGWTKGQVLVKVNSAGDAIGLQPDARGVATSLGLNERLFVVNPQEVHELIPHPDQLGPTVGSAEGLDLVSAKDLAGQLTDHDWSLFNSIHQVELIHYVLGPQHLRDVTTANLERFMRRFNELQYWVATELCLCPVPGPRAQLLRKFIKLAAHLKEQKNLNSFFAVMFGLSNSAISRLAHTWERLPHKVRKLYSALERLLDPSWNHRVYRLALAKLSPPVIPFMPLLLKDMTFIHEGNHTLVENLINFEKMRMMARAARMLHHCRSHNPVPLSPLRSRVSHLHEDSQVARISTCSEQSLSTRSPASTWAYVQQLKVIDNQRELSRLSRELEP
Summary of the method: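 Released BODIPY-GDP fluoresces less than Rap1-bound BODIPY-GDP; the signal is followed at 480/540 nm at 5-min intervals over 30 min, after 5 min at room temperature. Reactions contain 100 nM EPAC1, 250 nM RAP1B-BODIPY-GDP and 50 uM GDP; results are normalized to ATA and DMSO.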

[2] = target: Rap guanine nucleotide exchange factor 3 (Homo sapiens) (UniProt O95398); assay: Confirmatory qHTS for agonist of cAMP-regulated guanine nucleotide exchange factor 3 (EPAC1) (AID 1645881); also: nearly all actives have a fitted effect of over 75% in size; also: potency is read from the fitted curve at half-maximal effect;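 as to activation: EPAC1 catalysed release of BODIPY-GDP from Rap1B seen as fluorescence loss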
[3] = target: Rap guanine nucleotide exchange factor 4 (Homo sapiens) (UniProt Q8WZA2); assay: Confirmatory qHTS for agonist of cAMP-regulated guanine nucleotide exchange factor 4 (EPAC2) (AID 1645884);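 also: nucleotide exchange releases bodipy-GDP from Rap1 and this lowers its fluorescence; nearly all actives have a fitted effect of over 65% in size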; also: potency is read from the fitted curve at half-maximal effect
Rap guanine nucleotide exchange factor 4 (Homo sapiens), sequence (Q8WZA2 whole entry, looked up): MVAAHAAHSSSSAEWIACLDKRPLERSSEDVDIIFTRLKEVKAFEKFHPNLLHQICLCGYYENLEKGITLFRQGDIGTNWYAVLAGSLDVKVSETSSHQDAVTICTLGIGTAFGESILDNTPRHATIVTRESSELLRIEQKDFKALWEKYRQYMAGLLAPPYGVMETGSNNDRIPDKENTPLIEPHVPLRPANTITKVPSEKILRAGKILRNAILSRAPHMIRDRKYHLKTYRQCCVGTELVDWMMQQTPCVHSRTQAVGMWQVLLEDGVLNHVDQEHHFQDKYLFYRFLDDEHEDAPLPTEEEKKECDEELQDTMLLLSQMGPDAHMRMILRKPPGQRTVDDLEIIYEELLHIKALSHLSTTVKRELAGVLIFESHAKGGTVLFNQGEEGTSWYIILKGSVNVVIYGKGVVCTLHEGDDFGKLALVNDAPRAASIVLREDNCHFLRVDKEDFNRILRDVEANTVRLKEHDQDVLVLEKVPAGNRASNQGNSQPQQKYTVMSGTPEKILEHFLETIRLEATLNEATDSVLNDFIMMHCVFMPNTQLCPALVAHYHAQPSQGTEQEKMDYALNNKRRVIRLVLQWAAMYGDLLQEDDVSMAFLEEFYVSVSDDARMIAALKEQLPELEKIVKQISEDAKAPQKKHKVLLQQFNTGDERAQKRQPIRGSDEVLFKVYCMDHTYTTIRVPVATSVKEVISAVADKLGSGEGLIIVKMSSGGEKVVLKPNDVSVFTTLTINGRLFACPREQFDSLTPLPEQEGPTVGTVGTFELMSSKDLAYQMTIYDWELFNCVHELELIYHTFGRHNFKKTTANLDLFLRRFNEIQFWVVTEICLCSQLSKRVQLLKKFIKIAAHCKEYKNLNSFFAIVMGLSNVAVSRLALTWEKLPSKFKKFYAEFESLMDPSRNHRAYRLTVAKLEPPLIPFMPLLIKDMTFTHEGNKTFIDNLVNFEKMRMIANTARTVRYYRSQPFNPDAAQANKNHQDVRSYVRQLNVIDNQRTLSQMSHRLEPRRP

[4] = target: Rap guanine nucleotide exchange factor 4 (Homo sapiens) (UniProt Q8WZA2); assay: Confirmatory qHTS for antagonist of cAMP-regulated guanine nucleotide exchange factor 4 (EPAC2) (AID 1645885); also: nearly all actives have a fitted effect of over 25% in size; also: potency is read from the fitted curve at half-maximal effect
[5] = target: Rap guanine nucleotide exchange factor 3 (Homo sapiens) (UniProt O95398); assay: Counterscreen qHTS for antagonist of cAMP-regulated guanine nucleotide exchange factor 3 (EPAC1) (AID 1645888)
Summary of the method: (§1)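 Rap1B–BODIPY-GDP (250 nM) with 50 uM GDP; compounds pin-transferred to 9.74 nM–152 uM final (activator) or from 7.32 nM upwards (inhibitor). Fluorescence Ex/Em 480/540 nm read at 5 and 30 min, then after adding cAMP or buffer, at room temperature.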

[6] = target: Rap guanine nucleotide exchange factor 3 (Homo sapiens) (UniProt O95398); assay: Counterscreen qHTS for agonist of cAMP-regulated guanine nucleotide exchange factor 3 (EPAC1) (AID 1645889); also: nearly all actives have a fitted effect of over 40% in size; also: potency is read from the fitted curve at half-maximal effect
Summary of the method: as §1

SMILES | Potency [1] | Potency [2] | Potency [3] | Potency [4] | Potency [5] | Potency [6] | activation [3] | activity change, negative = inhibition [5] | activation [6] | outcome [4]
CN(Cc1ccccc1N1CCCC1)C(=O)c1cc2cc(Cl)ccc2o1 | inactive | inactive | inactive | inactive | inactive | inactive | – | – | – | –
Cc1cn2c(=O)cc(COc3ccc(C(C)(C)C)cc3)nc2s1 | inactive | inactive | inactive | inactive | inactive | inactive | – | – | – | –
O=C1C(Cl)=C(N2CCC(C(=O)O)CC2)C(=O)c2ccccc21 | inactive | inactive | inactive | inactive | inactive | 15.8 µM (active) | – | – | – | –
Cn1cc(C(=O)N/N=C/C2=C(N3CCOCC3)C(=C\c3ccccc3)/CC2)ccc1=O | inactive | inactive | – | inactive | – | – | -0.586% [at 17.1 µM, percent relative to cAMP agonist control] | -15% [at 30.8 µM] | 5.8% [at 30.8 µM] | –
Cc1ccc(N2NC(=O)/C(=C\c3cc4c(cc3[N+](=O)[O-])OCO4)C2=O)cc1C | 75.7 µM (active) | inactive | inactive | inactive | inactive | inactive | – | – | – | –
O=C(COc1ccc(F)cc1)Nc1nccs1 | inactive | inactive | inactive | inactive | inactive | inactive | – | – | – | –
CC1(C)CC[C@]2(C(=O)n3ccnc3)CC[C@]3(C)[C@H](C(=O)C=C4[C@@]5(C)C=C(C#N)C(=O)C(C)(C)[C@@H]5CC[C@]43C)[C@@H]2C1 | 14.1 µM (active) | inactive | – | inactive | – | – | -11.4% [at 17.1 µM, percent relative to cAMP agonist control] | -3.92% [at 30.8 µM] | 18.4% [at 30.8 µM] | –
O=C(c1ccccc1)c1nn(-c2ccccc2)c(=O)cc1-c1ccccc1 | inactive | inactive | inactive | inactive | inactive | inactive | – | – | – | –
Cc1noc(C)c1CSc1ncnc2sc(C)c(C)c12 | inactive | inactive | inactive | inactive | inactive | inactive | – | – | – | –
O=C1NN(c2ccccc2)C(=O)/C1=C/c1ccc(Sc2cccc3ccccc23)o1 | 17.8 µM (active) | inactive | – | inactive | – | – | 3.36% [at 17.1 µM, percent relative to cAMP agonist control] | -8.41% [at 30.8 µM] | 23.8% [at 30.8 µM] | –
CCOc1c(OC)cccc1C1CC(=O)Nc2cc3c(cc21)OCCO3 (configuration not stated) | inactive | inactive | inactive | inactive | inactive | inactive | – | – | – | –
Cc1nn(CC(=O)N(C)C2CCS(=O)(=O)C2)c(C)c1[N+](=O)[O-] (configuration not stated) | inactive | inactive | – | inactive | – | – | 2.8% [at 17.1 µM, percent relative to cAMP agonist control] | -13.2% [at 30.8 µM] | 30.9% [at 30.8 µM] | –
O=C(Cn1cnc2scc(-c3cccc([N+](=O)[O-])c3)c2c1=O)NCc1ccco1 | 37.9 µM (active) | inactive | inactive | inactive | inactive | inactive | – | – | – | –
O=C(NCCCn1ccnc1)c1cc(-c2cccnc2)nc2ccc(Br)cc12 | inactive | inactive | inactive | inactive | inactive | inactive | – | – | – | –
COc1ccc(CCNC(=O)CCCCCn2c(SCC(N)=O)nc3cc4c(cc3c2=O)OCO4)cc1OC | inactive | inactive | inactive | inactive | inactive | inactive | – | – | – | –
O=C1c2cc(O)c(O)cc2OC(c2ccc(O)c(O)c2)C1O (configuration not stated) | 42.6 µM (active) | inactive | inactive | inactive | inactive | inactive | – | – | – | –
Cc1onc(-c2c(F)cccc2Cl)c1C(=O)Oc1ccccc1 | inactive | inactive | – | inactive | – | – | 1.99% [at 17.1 µM, percent relative to cAMP agonist control] | -3.3% [at 30.8 µM] | 7.91% [at 30.8 µM] | –
CCCCNC(=O)Cn1nc(N2CCN(c3ccccc3OC)CC2)ccc1=O | inactive | inactive | inactive | inactive | inactive | inactive | – | – | – | –
CN1/C(=C\C=C(/C#N)C(=O)Nc2ccccc2F)C(C)(C)c2ccccc21 | inactive | 100 µM (active) | 100 µM (active) | inactive | inactive | 14.1 µM (active) | – | – | – | –
CC1(C)CC(=O)c2sc(N3CCCCC3)nc2C1 | inactive | inactive | inactive | 75.7 µM (active) | inactive | inactive | – | – | – | –
CC(=O)NC(CCS(C)(=O)=O)C(=O)Nc1cccc(C)c1C (configuration not stated) | inactive | inactive | inactive | inactive | inactive | inactive | – | – | – | –

SMILES | Potency [1] | Potency [2] | Potency [3] | Potency [4] | Potency [5] | Potency [6] | activation [3] | activity change, negative = inhibition [5] | activation [6] | outcome [4]
COc1ccc(N(C)C(=O)c2oc(=O)c3ccccc3c2-c2ccc(C)cc2)c(OC)c1 | inactive | inactive | inactive | inactive | inactive | inactive | – | – | – | –
O=C(O)c1ccc(N/N=C/c2c(F)cccc2Cl)cc1 | inactive | inactive | – | inactive | – | – | 2.99% [at 17.1 µM, percent relative to cAMP agonist control] | -2.2% [at 30.8 µM] | 3.47% [at 30.8 µM] | –
Cc1ccc(-n2nc3c(=O)n(CCCC(=O)NCc4ccccc4F)nc(C)c3c2C)cc1 | inactive | inactive | inactive | inactive | inactive | inactive | – | – | – | –
COc1cc(/C=N/NC(=O)c2ccc3c(c2)OCCO3)cc(Br)c1O | 42.6 µM (active) | inactive | inactive | inactive | inactive | inactive | – | – | – | –
Cc1ccc(OCCC(=O)OCC(=O)NNC(=O)c2ccccc2)cc1 | inactive | inactive | – | inactive | – | – | 0.0575% [at 17.1 µM, percent relative to cAMP agonist control] | -6.38% [at 30.8 µM] | 0.419% [at 30.8 µM] | –
Cc1cccc(-c2nc(SCC(=O)Nc3cccc(C(F)(F)F)c3)n3[nH]c(=O)cc3n2)c1 | 84.9 µM (active) | inactive | inactive | inactive | inactive | inactive | – | – | – | –
CCOc1cc(C(=O)Nc2ccc3c(c2)n(C)c(=O)c(=O)n3C)cc(OCC)c1OCC | inactive | inactive | inactive | – | inactive | inactive | – | – | – | inactive [at 12.7 µM]
CCOc1cc(-c2nnc(NC(=O)C3=COCCO3)o2)cc(OCC)c1OCC | inactive | inactive | – | inactive | – | – | -6.21% [at 17.1 µM, percent relative to cAMP agonist control] | 3.19% [at 30.8 µM] | 5.03% [at 30.8 µM] | –
Cc1ccc(S(=O)(=O)/N=C2/NC(=O)/C(=C/c3ccccc3)S2)cc1 | 42.6 µM (active) | inactive | inactive | inactive | inactive | inactive | – | – | – | –
CC[C@@]1(c2ccccc2OC)ON(c2ccccc2C(F)(F)F)C1=O | inactive | inactive | inactive | inactive | inactive | inactive | – | – | – | –
CCC(Oc1ccccc1)C(=O)Nc1cc(Cl)ccc1-n1cncn1 (configuration not stated) | inactive | inactive | inactive | 47.8 µM (active) | inactive | inactive | – | – | – | –
O=[N+]([O-])c1cc(-c2ccccc2)cc([N+](=O)[O-])c1O | 75.7 µM (active) | inactive | inactive | 42.6 µM (active) | inactive | inactive | – | – | – | –
COc1cccc(-n2nnc3c(=O)n(C/C=C/c4ccccc4)cnc32)c1 | inactive | inactive | – | inactive | – | – | 6.54% [at 17.1 µM, percent relative to cAMP agonist control] | 2.95% [at 30.8 µM] | 17.3% [at 30.8 µM] | –
Nc1nc(CSc2nnnn2-c2ccc(Cl)cc2)nc(N2CCOCC2)n1 | inactive | inactive | – | inactive | – | – | 5.65% [at 17.1 µM, percent relative to cAMP agonist control] | 9.77% [at 30.8 µM] | 8.16% [at 30.8 µM] | –
Cc1ccc(-n2nc3c(=O)n(CCCC(=O)NCc4ccccc4C)nc(C)c3c2C)cc1 | inactive | inactive | inactive | inactive | inactive | inactive | – | – | – | –
Cc1ccc(-c2csc(NC(=O)c3ccc(Br)cc3)c2C(=O)O)cc1 | 33.8 µM (active) | inactive | inactive | inactive | inactive | inactive | – | – | – | –
O=c1c2sccc2nc(SCc2cc(=O)n3cc(Cl)ccc3n2)n1Cc1ccccn1 | inactive | inactive | inactive | inactive | inactive | inactive | – | – | – | –
O=C(c1ccc(Br)o1)N1CCN(c2ccc3nnc(-c4ccc(F)cc4)n3n2)CC1 | inactive | inactive | – | inactive | – | – | -1.27% [at 17.1 µM, percent relative to cAMP agonist control] | -4.8% [at 30.8 µM] | 25.2% [at 30.8 µM] | –
COCCOC(=O)C(C#N)c1nc2ccccc2nc1N1CCN(Cc2ccccc2)CC1 (configuration not stated) | inactive | inactive | – | inactive | – | – | 10.5% [at 17.1 µM, percent relative to cAMP agonist control] | 4.89% [at 30.8 µM] | 38.2% [at 30.8 µM] | –
Cc1cn(S(=O)(=O)c2ccccc2[N+](=O)[O-])cn1 | inactive | inactive | – | inactive | – | – | 0.773% [at 17.1 µM, percent relative to cAMP agonist control] | -3.67% [at 30.8 µM] | -4.19% [at 30.8 µM] | –
CC(Sc1ccc(Cl)cc1)C(=O)NNC(=O)c1csc(N2CCOCC2)n1 (configuration not stated) | inactive | inactive | – | inactive | – | – | 4.3% [at 17.1 µM, percent relative to cAMP agonist control] | -11.6% [at 30.8 µM] | 30.8% [at 30.8 µM] | –
